# Legend:
# Assay in all cases: yeast three-hybrid, YBZ-1, SC-Leu-His + 0.5 mM 3-AT, 4 days
# Conditions in all cases: tags: N-Gal4 AD-HA kept; label: inside an RPR1-promoter hybrid RNA with tandem MS2 sites; ssRNA
# PUM1 PUF domain R1-KLR = PUM1 PUF domain R1-KLR (Homo sapiens, UniProt Q14671 828-1176, S863K;R864L;Q867R)
# Summary of the method: (§1)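 The interaction score is the log change in variant frequency from input to selection. Scores were computed in log2 with a pseudocount of 1 for absent variants, using Illumina sequencing of PCR-amplified repeat regions. The input came from four days on SC-Leu and the selection from four days on SC-Leu-His + 0.5 mM 3-AT. The cells were strain YBZ-1 (LexA–MS2 coat fusion, HIS3 reporter) co-expressing Pumilio-1 PUF domain libraries and matching RNA elements from a centromeric plasmid.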
# PUM1 PUF domain R1-KRY = PUM1 PUF domain R1-KRY (Homo sapiens, UniProt Q14671 828-1176, S863K;Q867Y)
# Summary of the method: as §1
# PUM1 PUF domain R1-GWE = PUM1 PUF domain R1-GWE (Homo sapiens, UniProt Q14671 828-1176, S863G;R864W;Q867E)
# Summary of the method: as §1
# PUM1 PUF domain R6-WWG = molecular target: T1, PUM1 PUF domain R6-WWG (Homo sapiens, UniProt Q14671 828-1176, N1043W;Y1044W;Q1047G)
# T1 sequence: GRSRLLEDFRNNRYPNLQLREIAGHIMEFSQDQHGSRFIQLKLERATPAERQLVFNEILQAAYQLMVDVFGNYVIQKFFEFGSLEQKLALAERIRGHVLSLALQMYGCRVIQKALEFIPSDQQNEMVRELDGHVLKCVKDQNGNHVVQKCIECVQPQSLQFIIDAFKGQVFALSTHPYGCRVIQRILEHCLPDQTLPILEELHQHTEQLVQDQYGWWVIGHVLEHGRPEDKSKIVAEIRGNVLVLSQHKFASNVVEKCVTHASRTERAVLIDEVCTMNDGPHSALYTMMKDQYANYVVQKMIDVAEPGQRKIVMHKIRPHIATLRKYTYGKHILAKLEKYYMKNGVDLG
# Summary of the method: as §1
# PUM1 PUF domain R3-TRH = PUM1 PUF domain R3-TRH (Homo sapiens, UniProt Q14671 828-1176, C935T;Q939H)
# Summary of the method: as §1
# PUM1 PUF domain R8-HWI = PUM1 PUF domain R8-HWI (Homo sapiens, UniProt Q14671 828-1176, N1122H;Y1123W;Q1126I)
# Summary of the method: as §1
# PUM1 PUF domain R3-VFF = PUM1 PUF domain R3-VFF (Homo sapiens, UniProt Q14671 828-1176, C935V;R936F;Q939F)
# Summary of the method: as §1
# PUM1 PUF domain R5-GKN = PUM1 PUF domain R5-GKN (Homo sapiens, UniProt Q14671 828-1176, C1007G;R1008K;Q1011N)
# Summary of the method: as §1
# PUM1 PUF domain R3-FSK = PUM1 PUF domain R3-FSK (Homo sapiens, UniProt Q14671 828-1176, C935F;R936S;Q939K)
# Summary of the method: as §1
sequence,measurement,setting,value
GGCUAGAACUAGUGGAUCCCCCGGCGCCCGGCGGCUCGAGCCCGGGUAAGUGUAAAUUGUCUGCAUGCCGCCGGGCGCCAUGCCUGCAGGUCGACUCUAGAAAACAUG,binding signal,PUM1 PUF domain R1-KLR,4.29 log2 enrichment (interaction score)
same,binding signal,PUM1 PUF domain R1-KRY,3.65 log2 enrichment (interaction score)
GGCUAGAACUAGUGGAUCCCCCGGCGCCCGGCGGCUCGAGCCCGGGUAAGUGUAAAUGGUCUGCAUGCCGCCGGGCGCCAUGCCUGCAGGUCGACUCUAGAAAACAUG,binding signal,PUM1 PUF domain R1-GWE,2.61 log2 enrichment (interaction score)
GGCUAGAACUAGUGGAUCCCCCGGCGCCCGGCGGCUCGAGCCCGGGUAAGUGAAAAUAGUCUGCAUGCCGCCGGGCGCCAUGCCUGCAGGUCGACUCUAGAAAACAUG,binding signal,PUM1 PUF domain R6-WWG,2.56 log2 enrichment (interaction score)
GGCUAGAACUAGUGGAUCCCCCGGCGCCCGGCGGCUCGAGCCCGGGUAAGUGUAAAUAGUCUGCAUGCCGCCGGGCGCCAUGCCUGCAGGUCGACUCUAGAAAACAUG,binding signal,PUM1 PUF domain R6-WWG,4.79 log2 enrichment (interaction score)
same,binding signal,PUM1 PUF domain R3-TRH,4.48 log2 enrichment (interaction score)
same,binding signal,PUM1 PUF domain R8-HWI,3.85 log2 enrichment (interaction score)
GGCUAGAACUAGUGGAUCCCCCGGCGCCCGGCGGCUCGAGCCCGGGUAAGUGUAAUUAGUCUGCAUGCCGCCGGGCGCCAUGCCUGCAGGUCGACUCUAGAAAACAUG,binding signal,PUM1 PUF domain R3-TRH,1.56 log2 enrichment (interaction score)
same,binding signal,PUM1 PUF domain R3-VFF,4.71 log2 enrichment (interaction score)
GGCUAGAACUAGUGGAUCCCCCGGCGCCCGGCGGCUCGAGCCCGGGUAAGUGUCAAUAGUCUGCAUGCCGCCGGGCGCCAUGCCUGCAGGUCGACUCUAGAAAACAUG,binding signal,PUM1 PUF domain R5-GKN,1.57 log2 enrichment (interaction score)
GGCUAGAACUAGUGGAUCCCCCGGCGCCCGGCGGCUCGAGCCCGGGUAAGUGUUAAUAGUCUGCAUGCCGCCGGGCGCCAUGCCUGCAGGUCGACUCUAGAAAACAUG,binding signal,PUM1 PUF domain R5-GKN,3.34 log2 enrichment (interaction score)
GGCUAGAACUAGUGGAUCCCCCGGCGCCCGGCGGCUCGAGCCCGGGUAAGUGUAAGUAGUCUGCAUGCCGCCGGGCGCCAUGCCUGCAGGUCGACUCUAGAAAACAUG,binding signal,PUM1 PUF domain R3-FSK,4.08 log2 enrichment (interaction score)

# Source: publication PMC8384837, “Expanding the binding specificity for RNA recognition by a PUF domain”
